From paper PMC6792352, “Limited Chemical Structural Diversity Found to Modulate Thyroid Hormone Receptor in the Tox21 Chemical Library” (Environmental Health Perspectives, 2019) come the findings set out here.

Counter-ions that a name gives are not always drawn.

For this assay, the system named is thyroid hormone receptor (endogenous TRα and TRβ). Also on record: species or system GH3-TRE-Luc (rat pituitary); GH3-TRE-Luc luciferase reporter, antagonist mode against 1 nM T3, loss of signal, qHTS. To be noted: read-out: Average AC50 (uM) GH3-TRE-Antag, antagonist mode, 1 nM T3, no GH3 cytotoxicity hit.
For the molecule `O=C(O)c1snc(Cl)c1Cl` [3,4-Dichloro-5-isothiazolecarboxylic acid], the AC50 was found to be 51.4 µM. The same measure for `O=C(c1ccccc1)c1ccc(O)cc1O` [2,4-Dihydroxybenzophenone]: 87 µM; for `CCOC1O[C@H]([C@@H](COCc2ccccc2)OCc2ccccc2)[C@H](OCc2ccccc2)[C@H]1O` (stereo partly shown) [Tribenoside]: 11.1 µM. The same measure for `NC(=O)N(O)[C@@H]1COc2cc(OCc3ccccc3)ccc21` [SB202235]: 85 µM. The same measure for `COc1cccc(N(C)C(=S)Oc2ccc3c(c2)CCCC3)n1` [Liranaftate]: 39.9 µM; for `CC(C)=CCC[C@](C)(O)[C@@H]1CC=C(C)CC1` [Levomenol]: 38 µM. Consider `CCCc1c(OCCCOc2ccc(OCC(=O)O)cc2)ccc(C(C)=O)c1O` [4-[3-(4-Acetyl-3-hydroxy-2-propylphenoxy)propoxy]phenoxy-acetic acid], for which the AC50 was 85.9 µM. On to `CCCCOCCOC(=O)COc1cc(Cl)c(Cl)cc1Cl` [2,4,5-T-butotyl], for which the AC50 is 80.4 µM. The result for `CC(C)OC(=O)OCOP(=O)(CO[C@H](C)Cn1cnc2c(N)ncnc21)OCOC(=O)OC(C)C` [Tenofovir disoproxil fumarate] reads 24.9 µM.

For `c1ccc(-c2cccc(-c3ccccc3)c2)cc1` [1,1':3',1''-Terphenyl], the half-maximal activity concentration (AC50) came to 50.3 µM.

`CCCCC(CC)COC(=O)c1ccc(N(C)C)cc1` (stereo not shown) [2-Ethylhexyl 4-(dimethylamino)benzoate]: the AC50 came out at 47.2 µM. As to `CC(C)c1ccc2oc3nc(N)c(C(=O)O)cc3c(=O)c2c1` [Amlenanox], the AC50 amounted to 32.7 µM. The result for `O=C(NOC[C@H](O)CO)c1ccc(F)c(F)c1Nc1ccc(I)cc1F` [PD 0325901] reads 4.11 µM; that for `C/C=C1/C(=O)C[C@H]2[C@@H]3CCC4=CC(=O)CC[C@]4(C)[C@H]3CC[C@]12C` [Guggulsterone E], 18 µM; that for `CCCN(CCC)C(=O)Cc1c(-c2ccc(Cl)cc2)nc2ccc(Cl)cn12` [Alpidem], 25.1 µM. Turning to `O=C(O)c1cc(Cl)cc(Cl)c1O` [3,5-Dichlorosalicylic acid], the AC50 came out at 68.6 µM. The same measure for `CC(C)C(O)(c1ccc(OC(F)(F)F)cc1)c1cncnc1` (stereo not shown) [Flurprimidol]: 70.7 µM. With `O=C(O)C(F)(F)C(F)(F)C(F)(F)C(F)(F)C(F)(F)C(F)(F)C(F)(F)C(F)(F)F` [Perfluorononanoic acid], the AC50 is 71.7 µM. The same measure for `CN(CC(=O)N1CCOCC1)Cc1c(Cl)cccc1NC(=O)c1ccccc1` [Fominoben hydrochloride]: more than 50 µM; for `CC(=O)CC/C=C(\C)CC/C=C(\C)CC/C=C(\C)CCC=C(C)C` [Teprenone]: 33.9 µM; for `COc1ccccc1NC(=O)c1cc2ccccc2cc1O` [3-Hydroxy-2-naphthoic o-anisidide]: 10.4 µM. The result for `COCC(C)N(C(=O)CCl)c1c(C)csc1C` (stereo not shown) [Dimethenamid] reads more than 50 µM; that for `COc1ccc(Cc2nccc3cc(OC)c(OC)cc23)cc1OC` [Papaverine hydrochloride], 15.6 µM.

With `CCCCCCCCCCCCCOS(=O)(=O)O` [Sodium tridecyl sulfate], the AC50 is 67.6 µM.

Regarding `CCc1ccc(CCOc2ccc(CC3SC(=O)NC3=O)cc2)nc1` (stereo not shown) [Pioglitazone hydrochloride], the AC50 is more than 50 µM.

For `Cc1cccc(Nc2ccccc2C(=O)O)c1C` [Mefenamic acid], the AC50 was 27.4 µM.

As to `Oc1ccc(C(=C(Cl)Cl)c2ccc(O)cc2)cc1` [Bis(4-hydroxyphenyl)-2,2-dichloroethylene], the AC50 came out at 38.4 µM. The same measure for `O=C(CCC1CCN(Cc2ccccc2)CC1)c1ccc2c(c1)NCCCC2` [Zanapezil fumerate]: 12.4 µM; for `c1ccc2c(c1)ccc1ccccc12` [Phenanthrene]: 50.1 µM; for `c1csc(SSc2cccs2)c1` [2-Thienyl disulfide]: 57.5 µM. In the case of `c1ccc2c(c1)CCc1ccccc1N2` [10,11-Dihydro-5H-dibenz[b,f]azepine], the AC50 amounted to 40.6 µM. The same measure for `c1ccc2c(c1)Cc1ccccc1-2` [Fluorene]: 55.8 µM; for `O=C1c2ccccc2C(=O)C1(O)O` [Ninhydrin]: 80 µM.

For `CC/C=C/CCCCCCCCC1CC(=O)OC1=O` (stereo not shown) [(Tetrapropenyl)succinic anhydride], the AC50 came out at 65.5 µM. Turning to `CCC1(C2=NCCN2)Cc2ccccc2O1` (stereo not shown) [Efaroxan], the AC50 is 45.2 µM. The same measure for `C=CC(C)(O)CC/C=C(\C)CCC=C(C)C` (stereo not drawn) [trans-Nerolidol]: 9.85 µM.

Turning to `CCC(=O)O[C@]1(C(=O)CCl)[C@@H](C)C[C@H]2[C@@H]3C[C@H](F)C4=CC(=O)C=C[C@]4(C)[C@@]3(F)[C@@H](O)C[C@@]21C` [Halobetasol propionate], the AC50 is 42.4 µM.

What is called AC50 is the concentration giving half of the maximal activity seen.
